# Reference: the supplement of paper PMC11001985
# A number with no mark means an inactive call.
# Compound: C#CCNC(=O)CCSSCCC(=O)NCCc1ccc(C=O)c(C=O)c1
# Experiment: lysine labeling ratio R10:1 (500 µM / 50 µM probe), SILAC-ABPP in living cells; higher = lower intrinsic lysine reactivity toward the probe, active = 2 or less
# Conditions: HeLa; probe concentrations 500 vs 50 µM
# Procedure, shortened: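 Living SILAC light and heavy HeLa cells in PBS at room temperature were treated with an alkyne-tagged, disulfide-linked lysine probe at 50 µM or 500 µM, with forward and reverse label swaps. The mixed lysates were clicked to biotin-azide, digested with trypsin, captured on neutravidin, released with DTT, alkylated and run by LC-MS/MS on a TIMS-TOF Pro. R for each lysine is the filtered median high-probe/low-probe MS1 peptide ratio, taken again as the median over forward and reverse replicates. Any value above 20 is set to 20.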
# UniProt P11047, sequence (P11047 whole entry): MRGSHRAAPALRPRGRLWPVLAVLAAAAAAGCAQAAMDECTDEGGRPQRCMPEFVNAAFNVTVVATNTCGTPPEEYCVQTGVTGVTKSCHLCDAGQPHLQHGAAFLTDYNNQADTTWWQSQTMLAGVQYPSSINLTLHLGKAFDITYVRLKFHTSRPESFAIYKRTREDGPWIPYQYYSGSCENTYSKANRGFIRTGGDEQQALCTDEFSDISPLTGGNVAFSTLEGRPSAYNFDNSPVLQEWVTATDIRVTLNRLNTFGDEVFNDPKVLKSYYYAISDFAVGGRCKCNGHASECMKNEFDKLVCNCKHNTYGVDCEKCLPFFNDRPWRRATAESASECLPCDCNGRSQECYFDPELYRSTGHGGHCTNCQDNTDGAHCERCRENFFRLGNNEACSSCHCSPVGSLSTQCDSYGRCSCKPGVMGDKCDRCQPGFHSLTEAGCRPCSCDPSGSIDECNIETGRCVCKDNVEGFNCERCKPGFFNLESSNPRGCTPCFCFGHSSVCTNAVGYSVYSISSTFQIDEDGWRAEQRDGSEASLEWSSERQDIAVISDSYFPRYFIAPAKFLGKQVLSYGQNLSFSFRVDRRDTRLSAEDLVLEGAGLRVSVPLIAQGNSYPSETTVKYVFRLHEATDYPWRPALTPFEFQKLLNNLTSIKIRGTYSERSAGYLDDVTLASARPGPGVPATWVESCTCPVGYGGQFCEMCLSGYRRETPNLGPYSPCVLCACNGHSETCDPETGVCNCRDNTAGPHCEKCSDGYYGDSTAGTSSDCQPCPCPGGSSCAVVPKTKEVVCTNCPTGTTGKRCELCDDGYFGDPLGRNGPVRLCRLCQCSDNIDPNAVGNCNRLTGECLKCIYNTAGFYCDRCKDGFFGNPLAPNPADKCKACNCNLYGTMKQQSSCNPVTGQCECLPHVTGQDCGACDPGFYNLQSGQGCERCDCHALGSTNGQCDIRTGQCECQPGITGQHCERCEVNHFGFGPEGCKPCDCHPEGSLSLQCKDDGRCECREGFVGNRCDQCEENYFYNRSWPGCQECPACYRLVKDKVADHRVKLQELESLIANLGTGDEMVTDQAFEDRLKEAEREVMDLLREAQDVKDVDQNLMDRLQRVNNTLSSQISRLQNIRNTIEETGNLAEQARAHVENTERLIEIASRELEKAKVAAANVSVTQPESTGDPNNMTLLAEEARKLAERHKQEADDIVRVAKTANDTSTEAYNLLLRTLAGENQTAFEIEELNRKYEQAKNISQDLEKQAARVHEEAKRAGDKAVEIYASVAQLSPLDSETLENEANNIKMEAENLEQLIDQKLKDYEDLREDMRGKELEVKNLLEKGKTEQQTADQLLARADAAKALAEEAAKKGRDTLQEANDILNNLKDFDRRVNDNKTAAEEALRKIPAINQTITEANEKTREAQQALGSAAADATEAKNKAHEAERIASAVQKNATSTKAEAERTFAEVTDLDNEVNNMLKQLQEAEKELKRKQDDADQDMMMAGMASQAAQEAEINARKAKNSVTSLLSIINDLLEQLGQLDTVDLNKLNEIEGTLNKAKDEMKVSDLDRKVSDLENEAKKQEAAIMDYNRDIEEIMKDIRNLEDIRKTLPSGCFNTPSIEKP
# UniProt P11717, sequence (P11717 whole entry): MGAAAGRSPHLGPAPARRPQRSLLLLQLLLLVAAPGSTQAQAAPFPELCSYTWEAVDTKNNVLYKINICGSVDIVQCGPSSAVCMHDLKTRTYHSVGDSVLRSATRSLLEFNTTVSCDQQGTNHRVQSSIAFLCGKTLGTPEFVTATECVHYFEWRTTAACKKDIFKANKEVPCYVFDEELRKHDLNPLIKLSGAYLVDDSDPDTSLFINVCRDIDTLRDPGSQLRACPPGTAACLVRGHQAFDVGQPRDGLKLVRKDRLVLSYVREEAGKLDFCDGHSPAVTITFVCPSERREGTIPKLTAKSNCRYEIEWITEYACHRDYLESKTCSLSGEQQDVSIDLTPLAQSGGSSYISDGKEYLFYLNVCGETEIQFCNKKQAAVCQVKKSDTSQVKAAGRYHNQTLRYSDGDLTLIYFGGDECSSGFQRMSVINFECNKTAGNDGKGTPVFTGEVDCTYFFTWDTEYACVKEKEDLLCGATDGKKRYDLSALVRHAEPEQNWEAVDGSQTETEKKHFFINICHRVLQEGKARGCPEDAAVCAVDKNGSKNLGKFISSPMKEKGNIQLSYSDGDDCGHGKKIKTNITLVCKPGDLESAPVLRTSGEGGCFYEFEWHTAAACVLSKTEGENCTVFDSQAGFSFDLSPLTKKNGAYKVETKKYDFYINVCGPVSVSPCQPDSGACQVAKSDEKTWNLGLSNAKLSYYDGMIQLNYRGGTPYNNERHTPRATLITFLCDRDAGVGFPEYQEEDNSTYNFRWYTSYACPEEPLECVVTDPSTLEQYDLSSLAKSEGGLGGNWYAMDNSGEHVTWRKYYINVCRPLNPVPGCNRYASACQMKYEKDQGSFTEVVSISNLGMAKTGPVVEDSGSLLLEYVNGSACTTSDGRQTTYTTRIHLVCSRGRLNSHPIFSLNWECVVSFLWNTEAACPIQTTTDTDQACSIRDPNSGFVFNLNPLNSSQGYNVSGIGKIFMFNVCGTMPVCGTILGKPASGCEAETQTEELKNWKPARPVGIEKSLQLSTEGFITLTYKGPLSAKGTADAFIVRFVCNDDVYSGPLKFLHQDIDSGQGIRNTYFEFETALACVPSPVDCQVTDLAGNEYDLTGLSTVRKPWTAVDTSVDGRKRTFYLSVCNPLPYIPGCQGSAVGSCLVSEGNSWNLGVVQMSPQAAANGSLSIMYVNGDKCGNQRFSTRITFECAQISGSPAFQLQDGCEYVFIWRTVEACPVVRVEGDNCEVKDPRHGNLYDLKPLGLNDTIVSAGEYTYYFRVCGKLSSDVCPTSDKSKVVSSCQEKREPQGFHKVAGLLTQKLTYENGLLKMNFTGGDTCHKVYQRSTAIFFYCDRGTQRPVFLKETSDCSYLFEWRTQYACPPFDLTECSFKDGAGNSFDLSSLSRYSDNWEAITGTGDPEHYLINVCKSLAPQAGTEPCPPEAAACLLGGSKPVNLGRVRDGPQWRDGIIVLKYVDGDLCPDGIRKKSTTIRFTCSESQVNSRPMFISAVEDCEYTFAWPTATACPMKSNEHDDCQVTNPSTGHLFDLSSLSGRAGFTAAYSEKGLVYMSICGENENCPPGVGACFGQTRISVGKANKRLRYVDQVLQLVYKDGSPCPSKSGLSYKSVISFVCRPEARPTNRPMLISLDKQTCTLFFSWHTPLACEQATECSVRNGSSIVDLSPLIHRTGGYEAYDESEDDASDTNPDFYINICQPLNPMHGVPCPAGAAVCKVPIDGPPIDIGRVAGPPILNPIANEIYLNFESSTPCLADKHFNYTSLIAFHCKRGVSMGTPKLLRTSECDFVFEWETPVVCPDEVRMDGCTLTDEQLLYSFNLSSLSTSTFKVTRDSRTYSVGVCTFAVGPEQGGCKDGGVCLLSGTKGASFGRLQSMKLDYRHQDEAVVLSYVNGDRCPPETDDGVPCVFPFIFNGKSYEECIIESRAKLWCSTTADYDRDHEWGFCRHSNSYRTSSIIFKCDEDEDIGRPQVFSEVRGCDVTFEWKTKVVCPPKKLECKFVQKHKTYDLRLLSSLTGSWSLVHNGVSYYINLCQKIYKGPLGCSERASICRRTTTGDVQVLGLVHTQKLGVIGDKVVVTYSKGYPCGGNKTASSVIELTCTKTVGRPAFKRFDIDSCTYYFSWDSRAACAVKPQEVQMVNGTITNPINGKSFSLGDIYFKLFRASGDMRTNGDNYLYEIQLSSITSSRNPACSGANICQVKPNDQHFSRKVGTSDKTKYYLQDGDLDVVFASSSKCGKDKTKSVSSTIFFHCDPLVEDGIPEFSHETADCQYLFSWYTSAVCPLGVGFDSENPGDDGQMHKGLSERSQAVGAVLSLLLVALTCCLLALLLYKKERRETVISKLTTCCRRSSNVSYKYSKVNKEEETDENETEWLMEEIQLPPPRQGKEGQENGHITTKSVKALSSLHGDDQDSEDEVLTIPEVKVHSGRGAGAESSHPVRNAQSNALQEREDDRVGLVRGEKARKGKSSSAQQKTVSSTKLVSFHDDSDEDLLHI
# UniProt P17980, sequence (P17980 whole entry): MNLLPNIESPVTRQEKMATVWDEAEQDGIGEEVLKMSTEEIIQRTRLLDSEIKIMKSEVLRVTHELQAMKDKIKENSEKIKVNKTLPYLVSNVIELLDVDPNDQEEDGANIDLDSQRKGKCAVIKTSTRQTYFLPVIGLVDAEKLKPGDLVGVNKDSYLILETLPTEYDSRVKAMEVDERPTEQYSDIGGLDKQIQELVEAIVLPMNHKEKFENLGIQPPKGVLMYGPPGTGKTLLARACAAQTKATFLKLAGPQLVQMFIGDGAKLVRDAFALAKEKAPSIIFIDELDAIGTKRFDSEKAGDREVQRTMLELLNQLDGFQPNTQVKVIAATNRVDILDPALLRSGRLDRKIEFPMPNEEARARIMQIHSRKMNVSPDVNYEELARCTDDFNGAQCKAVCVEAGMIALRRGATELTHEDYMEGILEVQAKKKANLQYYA
# UniProt Q14247, sequence (Q14247 whole entry): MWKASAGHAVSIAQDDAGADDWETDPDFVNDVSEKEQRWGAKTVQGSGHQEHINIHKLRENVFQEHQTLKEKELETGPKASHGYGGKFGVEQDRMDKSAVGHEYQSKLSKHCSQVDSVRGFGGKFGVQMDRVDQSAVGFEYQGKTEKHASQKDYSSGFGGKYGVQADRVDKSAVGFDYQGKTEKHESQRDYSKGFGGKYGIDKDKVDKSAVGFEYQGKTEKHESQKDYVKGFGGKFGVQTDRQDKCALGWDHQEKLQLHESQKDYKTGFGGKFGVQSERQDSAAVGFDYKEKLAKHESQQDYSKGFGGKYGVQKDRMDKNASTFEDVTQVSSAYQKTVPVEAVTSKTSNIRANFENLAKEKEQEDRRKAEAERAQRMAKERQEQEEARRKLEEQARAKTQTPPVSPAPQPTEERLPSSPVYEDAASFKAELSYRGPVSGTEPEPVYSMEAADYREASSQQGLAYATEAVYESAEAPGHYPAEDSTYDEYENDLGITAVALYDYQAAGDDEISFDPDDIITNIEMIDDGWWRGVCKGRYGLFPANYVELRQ
row,Target,lysine labeling ratio R10:1
1,IGF1R (lysine site: K469) (UniProt P08069),3.98
2,C3 (lysine site: K1535) (UniProt P01024),5.81
3,UniProt Q15149 (lysine site: K1921),1.36 (active)
4,TFPI (lysine site: K68) (UniProt P10646),1.41 (active)
5,SEMA3C (lysine site: K495) (UniProt Q99985),2.53
6,GSN (lysine site: K239) (UniProt P06396),4.08
7,MAP4 (lysine site: K946) (UniProt P27816),1.95 (active)
8,LNPEP (lysine site: K626) (UniProt Q9UIQ6),0.72 (active)
9,IGF2R (lysine site: K303) (UniProt P11717),2.37
10,PSMA1 (lysine site: K115) (UniProt P25786),4.28
11,LMO7 (lysine site: K1248) (UniProt Q8WWI1),0.993 (active)
12,PDIA4 (lysine site: K145) (UniProt P13667),0.551 (active)
13,HSD17B10 (lysine site: K105) (UniProt Q99714),2.63
14,AGRN (lysine site: K383) (UniProt O00468),12.9
15,TLN1 (lysine site: K875) (UniProt Q9Y490),7.4
16,PFN1 (lysine site: K127) (UniProt P07737),2.19
17,DISP1 (lysine site: K380) (UniProt Q96F81),2.05
18,ITGA3 (lysine site: K100) (UniProt P26006),2.42
19,TFRC (lysine site: K344) (UniProt P02786),9.15
20,INSR (lysine site: K511) (UniProt P06213),2.12
21,PABPC1 (lysine site: K157) (UniProt P11940),1.38 (active)
22,ITGA1 (lysine site: K291) (UniProt P56199),7.48
23,CTTN (lysine site: K161) (UniProt Q14247),1.61 (active)

row,Target,lysine labeling ratio R10:1
1,IGF2R (lysine site: K1862) (UniProt P11717),1.81 (active)
2,DST (lysine site: K3977) (UniProt Q03001),1.83 (active)
3,LAMC1 (lysine site: K1567) (UniProt P11047),1.42 (active)
4,LAMC1 (lysine site: K1425) (UniProt P11047),2.54
5,CCT6A (lysine site: K388) (UniProt P40227),1.46 (active)
6,UniProt Q16352 (lysine site: K290),1.71 (active)
7,CALD1 (lysine site: K119) (UniProt Q05682),2.67
8,TLN1 (lysine site: K687) (UniProt Q9Y490),3.61
9,RPLP2 (lysine site: K25) (UniProt P05387),2.1
10,EPHB4 (lysine site: K474) (UniProt P54760),0.746 (active)
11,PPIB (lysine site: K181) (UniProt P23284),3.57
12,HSP90AB1 (lysine site: K624) (UniProt P08238),7.02
13,ACIN1 (lysine site: K143) (UniProt Q9UKV3),0.535 (active)
14,GNS (lysine site: K502) (UniProt P15586),0.59 (active)
15,PSMC3 (lysine site: K372) (UniProt P17980),2.19
16,MYH9 (lysine site: K910) (UniProt P35579),4.64
17,ILF3 (lysine site: K535) (UniProt Q12906),0.982 (active)
18,CD55 (lysine site: K160) (UniProt P08174),1.09 (active)
19,VAPA (lysine site: K205) (UniProt Q9P0L0),7.76
20,KPNB1 (lysine site: K867) (UniProt Q14974),1.36 (active)
21,ACSL3 (lysine site: K422) (UniProt O95573),1.49 (active)
22,MCAM (lysine site: K217) (UniProt P43121),2.14
